# Screens as filed in PubChem.
# Shown are actives, neighbours in structure and some others; about 1.7% of the full set was active somewhere.
# GLP-1R inv ag: GLP-1 receptor (human) inverse agonism. P43220. HEK293 GLP-1R CRE-luciferase, luminescence, 24 h; GLP-1R form is constitutively active. Potency, µM (doses to about 38.3 µM), for inactives: top-dose activity change, negative = inhibition, actives largely listed as inhibitors. 410,000 tested, 1.6% active. AID 624417; note: % is set by controls: 0 for no effect and ±100 for the full control effect; nearly all actives have a fitted effect of over 55% in size
# Target sequence (P43220 whole entry, looked up): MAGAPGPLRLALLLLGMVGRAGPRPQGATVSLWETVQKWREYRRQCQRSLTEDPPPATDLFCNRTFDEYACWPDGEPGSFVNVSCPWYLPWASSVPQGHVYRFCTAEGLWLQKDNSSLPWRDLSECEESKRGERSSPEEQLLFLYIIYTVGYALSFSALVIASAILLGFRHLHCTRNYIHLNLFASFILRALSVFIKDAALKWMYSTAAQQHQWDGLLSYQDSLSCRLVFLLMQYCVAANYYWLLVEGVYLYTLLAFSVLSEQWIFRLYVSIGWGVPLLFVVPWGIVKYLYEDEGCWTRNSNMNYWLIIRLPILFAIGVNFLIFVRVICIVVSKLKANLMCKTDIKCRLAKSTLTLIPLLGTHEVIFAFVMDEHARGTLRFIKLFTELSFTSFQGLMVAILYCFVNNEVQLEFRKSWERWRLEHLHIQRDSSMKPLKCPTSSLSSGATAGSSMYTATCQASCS
#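 Cells are plated, allowed 12 hours at 37 deg C, then treated with compounds for 24 hr before luciferase detection reagent is added and luminescence is read after 12 min at room temperature. The HEK293 line carries constitutively active GLP-1R with a cAMP-responsive reporter.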
# PTHR1 agonist: activates the human parathyroid hormone receptor PTHR1 | AID 743266 | Q03431 | HEK293 GP2 PTHR1 cells, GloSensor cAMP luminescence, 1 h | Potency, µM (titrated, usually from 115 µM), for the others: at the top dose activation, actives largely listed as activators | 410,000 tested, 0.075% active; note: nearly all actives have a fitted effect of over 55% in size
#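 HEK-293-derived GP2 cells expressing PTHR1 and a GloSensor cAMP reporter, 3,000/well, plated overnight, given luciferin plus IBMX (each 0.5 mM as added) for 1 h at 37 °C, then compound for 1 h at 37 °C. Luminescence was read after 15 min at room temperature.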
# GLP1R cytotox: cytotoxicity counter-screen for GLP-1 receptor inverse agonists | 410,000 tested, 0.13% active | AID 624418 | HEK293 cAMP-luciferase reporter cells, luminescence, 24 h | Potency, µM (highest dose often 38.3 µM), without a hit: at the top dose activity change, negative = inhibition, most hits filed as inhibitors;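 note: loss of luciferase light is scored as toxicity; % is set by controls: 0 for no effect and ±100 for the full control effect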
#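 Seeding density was 200 cells/uL; after overnight-length (12 h) culture, 23 nL compounds went on for 24 h at 37 °C. Readout used a luciferase detection reagent, luminescence taken after 12 min at room temperature.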
# GLP1R ag: activates the human GLP-1 receptor; Potency, µM (titrated, usually from 45.6 µM), without a hit: at the highest dose activation, most hits filed as activators; 380,000 tested, 0.007% active; HEK293 GLP-1R CRE-luciferase, luminescence, 4-6 h; cells express a hypersensitive GLP-1R form; P43220; note: % of control where 0% means no effect
# Numbers without * were called inactive; i = inactive; ? = inconclusive; nt = no result given; [ ] = another dose, or the depositor's remark. Calls come from the whole dose curve; as a rule, active = well fitted curve in the direction sought with a large enough effect; inconclusive = small, poorly fitted or top-dose-only effect, or another doubt; inactive = no such curve, though single readings can be large; an effect the other way counts as inactive or inconclusive. Potency is the fitted concentration of half-maximal effect.
SMILES,GLP-1R inv ag,PTHR1 agonist,GLP1R cytotox,GLP1R ag
O=C1c2ccccc2-c2onc3ccc(NCc4ccco4)c1c23,?,-33%,11µM*,15%
CCN(CC)S(=O)(=O)c1ccc2c(c1)c(=O)c(C(=O)NCc1ccccc1Cl)cn2C,3%,i,-12%,-1%
CCCCNCCOCCSc1ccc(Cl)cc1,-28%,-12%[57.5 µM],-5%,-4%
COc1ccc(NC(=O)c2ccc3c(c2)c(C)c(C)n3Cc2ccc(F)cc2)c(OC)c1,?,-18%,-5%,nt
O=[N+]([O-])c1cc(S(=O)(=O)N2CCCCCC2)ccc1Cl,?,-45%,11µM*,-6%
Cc1nnc(N/N=C/c2ccccc2F)n1N,20%,i,-15%,5%
O=C(NC12CC3CC(CC(C3)C1)C2)c1ccccc1O,5.6µM*,-9%[57.5 µM],-16%,3%
COc1cc(OC)c(N(C)C(=O)Cn2ncc3c([nH]c4ccccc43)c2=O)cc1Cl,0%,-38%,32%,nt
Cc1cc(C)cc(-n2ccn(CC(=O)Nc3ccccc3C(F)(F)F)c(=O)c2=O)c1,-9%,i,5%,nt
COc1ccccc1CNC(=O)Cn1c(=O)nc(-c2ccccc2F)c2cc(Cl)ccc21,3%,i,-9%,nt
Cc1ccn2c(Nc3ccccc3C)c(-c3ccccc3)nc2c1,?,-48%,0%,nt
CC/C=C(/C(=O)N[C@@H]1C(=O)N2C(C(=O)OCOC(=O)C(C)(C)C)=C(COC(N)=O)CS[C@H]12)c1csc(N)n1,nt,nt,nt,-2%
COC(=O)c1cccc(C23CC4(C2)[C@H](CN(C)[C@@H]4c2ccccc2)C3c2ccccc2)c1 (stereo not given in full),8.9µM*,i,2%,2%
CN1/C(=C\C(=O)Nc2ccc(Cl)cc2)C(C)(C)c2ccccc21,10µM*,-28%,-26%,17%
CCNC(=O)CC1C(=O)N(c2ccccc2)C(=O)N1CCC(C)C (stereo not given),15%,-22%[57.5 µM],-3%,-14%
COc1ccc(-c2cc(C3CCN(Cc4cccc(C(F)(F)F)c4)CC3)[nH]n2)cc1,5µM*,-91%,?,5%
CC1CCN(C(c2cccs2)c2nnnn2Cc2ccccc2)CC1 (stereo not given),10µM*,-6%,0%,-4%
CC(=O)c1ccc(NC2=C(N3CCOCC3)C(=O)c3ccccc3C2=O)cc1,9%,-47%,?,13%
COc1cc(CN(C2CC2)S(=O)(=O)c2ccccc2Br)cc(OC)c1,10µM*,i,8%,24%
CC(Sc1nnc(CN2CCCC2)n1Cc1ccccc1)C(=O)Nc1ccc(F)cc1 (stereo not given),?,i,0%,-5%
CC(=O)N1N=C(c2ccc(Br)cc2)CC1c1cccc([N+](=O)[O-])c1 (stereo not given),11µM*,-21%,-5%,-7%
CCCn1c(NC(=O)c2ccccc2)nc2ccccc21,11µM*,-28%,?,6%
COc1ccc(S(=O)(=O)N2CCOCC2)cc1C(=O)Nc1ccc(N2CCCCCC2)cc1,10µM*,-18%,-22%,3%
CC(Oc1ccccc1)C(=O)Nc1ccccc1C(=O)OCc1cc(=O)n2nc(C(C)C)sc2n1 (stereo not given),2%,-17%,7%,nt
CCCC(O)(c1ccc(Cl)cc1)C(CN1CCOCC1)c1ccc(Cl)cc1 (stereo not given),?,-11%,-29%,5%
SMILES,GLP-1R inv ag,PTHR1 agonist,GLP1R cytotox,GLP1R ag
Cc1ccc(C)c(NC(=O)CCN2CCc3ccccc3C2)c1,11µM*,i,3%,6%
Cc1ccc(C2C(=O)N(C3CCCCCC3)CC(=O)N2CCC2=CCCCC2)cc1 (stereo not given),-5%,i,5%,nt
COc1ccccc1C1c2ccc3ccccc3c2Oc2ncn(CCCO)c(=N)c21 (stereo not given),?,-5%,?,14%
CC(C)Oc1ccc(CN2CCCC(CO)(Cc3ccc(F)cc3)C2)cc1 (stereo not given),11µM*,-9%,-15%,14%
COC(=O)C(=Cc1ccccc1[N+](=O)[O-])C(=O)OC,10µM*,-94%,?,-4%
Cc1cccc(-c2noc(CCC(=O)NCCc3ccccc3)n2)c1,?,-39%,1%,17%
